Activity calls are given as the source filed them.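 How the source made its calls, unless noted: active means visually confirmed hit in the image check and inhibition above 20%; inconclusive means visually confirmed hit but inhibition not above 20%; inactive means no visual hit in the image check.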
Columns and labels:
[1] = inhibitors of TNFa-induced NFkB p65 translocation, primary screen, imaging, HUVEC, MLSMR starter and 10KST1 sets (AID 438;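 active means inhibition above 20% together with a positive visual image hit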;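 further: compound added about 3h40 before a 20 min TNFalpha stimulation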;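 on inhibition: signal is the nuclear over cytoplasmic p65 intensity ratio per well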); details: HUVEC TNFa-induced p65 nuclear translocation; cell count: measured here: nuclei count (cytotoxicity indicator), at 2.08 µM; inhibition: at 2 µM, stronger effect = higher value, 0% TNFa-plus-vehicle, 100% no-TNFa wells
[2] = inhibitors of mutant huntingtin aggregation, primary screen, imaging, exon1htt(103Q)mCFP cells, high-content imaging (AID 483;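 active means visual image review flags a hit and inhibition of aggregation exceeds 20%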;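 further: compound exposure lasted 3 days before fixation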;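 on nuclei count: percent of the per-plate median nuclei count of sample wells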); details: exon1htt(103Q)mCFP cell line, aggregate imaging, at 2 µM; inhibition of aggregation: stronger effect = higher value; nuclei count: measured here: cell count, toxicity
[3] = inhibitors of E-selectin induction by TNFa, primary screen, imaging, HUVEC, immunofluorescence, MLSMR starter and 10KST1 sets (AID 487); details: HUVEC TNFalpha-induced E-selectin immunofluorescence imaging, at 2 µM; inhibition: stronger effect = higher value; nuclei count: measured here: cell number, toxicity;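 on inhibition: signal is fraction of cell area covered by stained E-selectin grains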;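 on nuclei count: 100% = median nuclei count of all wells on the same plate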
[4] = target: Voltage-gated potassium channel subunit beta-2 (Rattus norvegicus) (UniProt P62483); assay: KvBeta enzyme negative modulators, primary screen, biochemical, NADPH fluorescence (AID 622;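 active means fluorescence slope higher than the sample average by over 3 SD, cut at about -0.22 in these data, passing the limit was not always enough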;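 further: slope of raw intensity against log time taken from 70 to 1610 s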); details: recombinant KvBeta, 4-cyanobenzaldehyde reduction, at 10 µM, stronger effect = higher value
Sequence of Voltage-gated potassium channel subunit beta-2 (Rattus norvegicus) (P62483 whole entry, looked up): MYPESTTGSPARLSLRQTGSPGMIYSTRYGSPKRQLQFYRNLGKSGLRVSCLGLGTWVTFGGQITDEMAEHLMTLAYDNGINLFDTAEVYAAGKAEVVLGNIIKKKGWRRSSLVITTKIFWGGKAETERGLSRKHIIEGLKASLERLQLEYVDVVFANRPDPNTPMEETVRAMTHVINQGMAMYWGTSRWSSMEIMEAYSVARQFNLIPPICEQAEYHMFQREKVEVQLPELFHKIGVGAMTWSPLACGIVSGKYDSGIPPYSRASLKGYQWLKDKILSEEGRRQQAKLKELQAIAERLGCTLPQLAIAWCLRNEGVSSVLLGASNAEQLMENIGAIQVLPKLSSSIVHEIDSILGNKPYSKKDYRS

[5] = target: Voltage-gated potassium channel subunit beta-2 (Rattus norvegicus) (UniProt P62483); assay: KvBeta positive modulators, primary screen, biochemical, NADPH fluorescence (AID 623;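 active means NADPH fluorescence slope more negative than the mean of all samples by about 3 SD, 99.7% confidence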;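 further: fluorescence intensity change per second fitted from 20 to 320 s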); details: Recombinant KvBeta, NADPH fluorescence decrease slope, 10 min; at 10 µM; stronger effect = lower value
[6] = target: Alpha-2C adrenergic receptor (Homo sapiens) (UniProt P18825); assay: modulators of alpha2C/GIRK thallium flux, primary screen, cell-based, HEK293 alpha2C/GIRK1/2 (AID 624;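 active means fluorescence slope after compound addition differing from the mean of all screened samples at 99.7% confidence, in either direction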;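 further: slope of fluorescence ratio to pre-addition baseline per second over 15 to 24 s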); details: thallium flux BTC fluorescence, at 10 µM, actives lie on both sides
Sequence of Alpha-2C adrenergic receptor (Homo sapiens) (P18825 whole entry, looked up): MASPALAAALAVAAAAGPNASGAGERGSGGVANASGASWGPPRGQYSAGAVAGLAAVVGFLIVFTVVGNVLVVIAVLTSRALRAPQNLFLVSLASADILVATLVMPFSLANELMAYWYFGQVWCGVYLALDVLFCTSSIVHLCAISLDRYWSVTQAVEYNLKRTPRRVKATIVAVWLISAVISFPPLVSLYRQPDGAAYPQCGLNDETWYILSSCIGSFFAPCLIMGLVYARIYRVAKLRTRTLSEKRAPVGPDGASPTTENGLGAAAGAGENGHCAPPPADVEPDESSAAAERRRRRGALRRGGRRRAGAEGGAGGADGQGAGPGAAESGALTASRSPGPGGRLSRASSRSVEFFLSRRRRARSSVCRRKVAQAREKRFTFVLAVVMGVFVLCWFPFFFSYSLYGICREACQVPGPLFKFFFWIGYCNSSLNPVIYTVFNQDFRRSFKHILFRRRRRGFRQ

[7] = inhibitors of Sendai virus-induced IRF3 signaling, primary screen, TLR/RLR signaling modifier project, cell-based, Sendai virus stimulus, luciferase, 10K MLSCN set (AID 602276;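 active means inhibition at or above 50% at 10 µM; inactive means inhibition below 50%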;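 further: firefly luciferase from ISG56 promoter only with Renilla not read in this screen; 0% = Sendai virus plus DMSO and 100% = medium plus DMSO without virus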); details: HEK293 RL24 IRF3 luciferase reporter, at 10 µM, stronger effect = higher value
[8] = inhibitors of poly I:C-induced TLR3 signaling, primary screen, cell-based, poly I:C stimulus, luciferase, 10K MLSCN set (AID 602277;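 active means inhibition of the reporter signal at or above 50%; inactive means inhibition below 50%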); details: HEK293-TLR3 RL24 IRF3 luciferase reporter, at 10 µM, stronger effect = higher value

Structure (SMILES) | cell count [1] | inhibition [1] | inhibition of aggregation [2] | nuclei count [2] | inhibition [3] | nuclei count [3] | fluorescence slope [4] | NADPH fluorescence slope [5] | slope [6] | inhibition [7] | inhibition [8]
COc1ccc(CCNc2oc(Cc3cccc4ccccc34)nc2C#N)cc1OC | 718 | 13.9% (inactive) | 8.4% (inactive) | 81.2% | 24.2% (inactive) | 88.7% | -0.396 (inactive) | -8.6e-06 (inactive) | 0.00516 (inactive) | 17.3% (inactive) | 6.78% (inactive)
CCCSc1nnc2nc3c(nn12)c1ccccc1n3C | 572 | 4.4% (inactive) | -6.3% (inactive) | 109% | 5.3% (inactive) | 107% | -0.519 (inactive) | -6.9e-05 (inactive) | 0.0026 (inactive) | 5.91% (inactive) | 27.8% (inactive)
O=C(NC1CCCCC1)c1nc2c(nnn2Cc2ccccc2Cl)c(=O)[nH]1 | 584 | 8.8% (inactive) | 17.1% (inactive) | 85.3% | 7.2% (inactive) | 105% | -0.525 (inactive) | -2.9e-05 (inactive) | 0.0047 (inactive) | 3.13% (inactive) | 6.18% (inactive)
COC1CCCCC1NS(=O)(=O)c1ccccc1 (configuration not stated) | 317 | 1.4% (inactive) | 12.2% (inactive) | 113% | 19.4% (inactive) | 114% | -0.312 (inactive) | -3.1e-06 (inactive) | 0.00597 (inactive) | 11.1% (inactive) | 27.4% (inactive)
O=C1c2ccccc2C(Nc2ccc(F)cc2F)N1CCN1CCOCC1 (configuration not stated) | 791 | 1.8% (inactive) | 19.4% (inactive) | 101% | -46.2% (inactive) | 124% | -0.416 (inactive) | -3.1e-05 (inactive) | 0.00478 (inactive) | 13.8% (inactive) | 38.8% (inactive)
CN(C)c1cccc(NC(=O)CCc2ccccc2)c1 | 503 | -5.1% (inactive) | -5.3% (inactive) | 106% | -7.2% (inactive) | 95.9% | -0.594 (inactive) | 9.8e-06 (inactive) | 0.00703 (inactive) | -9.67% (inactive) | -5.4% (inactive)
O=C1OCCC1Sc1ncnc2sc3c(c12)CCC3 (configuration not stated) | 755 | -6.2% (inactive) | 4.8% (inactive) | 84.1% | -9.4% (inactive) | 111% | -0.412 (inactive) | 4.3e-06 (inactive) | 0.00667 (inactive) | 9.45% (inactive) | 17% (inactive)

Source: PubChem BioAssay
